Experimental data from article PMC5540273 (PLoS ONE, 2017).

Test system: T1, ERK4
T1 construct: gene MAPK4
Conditions: concentration: 1 μM, replicates: in singlicate; n = 1
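Further: KINOMEscan kinase panel screen.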

SMILES | %Inh [%]
Cn1cc(-c2[nH]c3cc(NC(=O)[C@H](N)C4CCCCC4)cc4c3c2C=NNC4=O)cn1 | 6
O=C(Nc1ccccc1F)NC1CCN(c2ccnc(Nc3ccc(F)cc3)n2)CC1 [GSK1379800] | 0
Cc1ccc(F)c(C(=O)Nc2cccc(-c3nn4ccccc4c3-c3ccnc(Nc4cccc(F)c4)n3)c2)c1F [GSK361061] | 21
O=C(O)C(F)(F)F.O=C(O)C(F)(F)F.O=c1[nH]ccc2nc(N[C@@H]3CCCNC3)nc(Nc3ccc(S(=O)(=O)N4CCOCC4)cc3)c12 [GSK2177277] | 100
CN1CCN(CCCNc2nccc(-c3c(-c4ccc(F)cc4)nn4cc(C(F)(F)F)ccc34)n2)CC1 [GW621581] | 5
CSc1cccc2c(-c3ccncn3)c(-c3ccc(F)cc3)nn12 [GW514786] | 5
O=C(Nc1cccc(-c2nn3ccccc3c2-c2ccnc(Nc3cccc(C(F)(F)F)c3)n2)c1)c1c(F)cccc1F [GSK292658] | 0
COc1ccc(Nc2nccc(N3CCC(NC(=O)Nc4cccc(OC)c4)C3)n2)cc1 (stereo not shown) [GSK1379742] | 0
Cc1cccc(NC(=O)Nc2ccc(Oc3ncnc4ccn(C)c34)cc2)c1 | 0
O=C(NC1CCN(c2ccnc(Nc3ccc(F)cc3)n2)C1)c1cc2ccccc2s1 (stereo not shown) [GSK1379716] | 31
O=c1[nH]cc(-c2ccc(N3CCOCC3)cc2)c2sc(-c3cn[nH]c3)cc12 [GSK2276055] | 19
Nc1ncc(-c2cccnc2)c2scc(-c3ccc4c(c3)CCN4C(=O)Cc3ccccc3)c12 [GSK683281] | 21
O=C(Nc1cccc(Oc2ccc3nc(NC(=O)C4CC4)cn3n2)c1)c1ccccc1C(F)(F)F | 0
Cl.Cl.NCC(NCc1ccc(-c2ccnc3[nH]ccc23)s1)c1ccccc1 (stereo not shown) [GSK1321565] | 0
COc1ccc(CNC(=O)NC2CCN(c3ccnc(Nc4ccc(F)cc4)n3)CC2)cc1 [GSK1379788] | 0
CCn1c(-c2nonc2N)nc2c(C#CC(C)(C)O)nc(OC[C@H](N)c3ccccc3)cc21 [GSK943949] | 0
CN(c1ccc(NC(=O)Nc2cc(C(F)(F)F)ccc2F)cc1)c1ccnc(Nc2ccc(S(N)(=O)=O)cc2)n1 [GW809893] | 0
O=C(Nc1n[nH]c2nc(-c3ccc(O)cc3)ccc12)C1CC1 [SB-710363] | 0
O=C(Nc1cccc(-c2nn3ccccc3c2-c2ccnc(Nc3cccc(F)c3)n2)c1)c1c(F)ccc(F)c1Cl [GSK357952] | 0

SMILES | %Inh [%]
Nc1ncnc2c1nc(-c1ccccc1)n2-c1ccccc1 [SKF-97293] | 0
Cc1cccc(Nc2nc(N[C@H]3CCNC3)ncc2C(N)=O)c1.Cl [GSK2197149] | 25
COc1cccc(C2=C(Nc3ccc(Cl)c(C(=O)O)c3)C(=O)NC2=O)c1 [SB-390769] | 19
COc1cc(Nc2nccc(-c3c(-c4cccc(NC(=O)c5c(F)cccc5F)c4)nn4ccccc34)n2)cc(OC)c1OC [GSK323521] | 3
CC(=O)Nc1nc2cnc(Nc3cc(NC(=O)c4cccc(C5(C#N)CC5)c4Cl)ccc3C)nc2s1 | 0
c1ccc(Oc2ccc(Nc3ccnc4cc(-c5ccc(CNCCN6CCOCC6)o5)ccc34)cc2)nc1 [GW567145] | 0
CNC(=O)c1ccccc1Nc1nc(Nc2ccc(N3CCOCC3)cc2)ncc1Cl.Cl [GSK1576028] | 64
Cl.Cl.NCC(NC(=O)c1cc(-c2ccccc2)c(-c2ccnc3[nH]ccc23)s1)c1ccccc1 (stereo not shown) [GSK1321561] | 8
Fc1ccc(-c2ncn(C3CCNCC3)c2-c2ccnc(Oc3ccc(-c4ccccc4)cc3)n2)cc1 [SB-245391] | 15
Cn1cc(-c2ccc3c(c2)CCN3C(=O)Cc2cccc(F)c2)c2c(N)ncnc21 [GSK2603358] | 26
COc1cc(Nc2nccc(N3CCC(NC(=O)c4cc5ccccc5s4)C3)n2)cc(OC)c1OC (stereo not shown) [GSK1379760] | 0
CC(=O)N1CCN(c2ccc(Nc3nccc(-c4sc(C(C)C)nc4-c4cccc(NS(=O)(=O)c5cccc(Cl)c5)c4)n3)cn2)CC1 [GSK1660437] | 0
COc1cc(Nc2ncc3c(C)nc(-c4cc5ccccc5[nH]4)n3n2)cc(OC)c1OC [GW869516] | 38
CN1CCN(Cc2cccc(-c3ccc4c(Nc5ccc(Oc6ccccc6)cc5)ccnc4c3)c2)CC1 [GW578342] | 9
Nc1ncc(-c2ccc3nccc(-c4ccncc4)c3c2)cc1S(=O)(=O)N1CCOCC1 [GSK1627798] | 10
CN(C)S(=O)(=O)c1cc(-c2ccc3nccc(-c4cccc(S(N)(=O)=O)c4)c3c2)cnc1N [GSK1669921] | 0
CCn1c(-c2nonc2N)nc2c(C#CC(C)(C)O)ncc(OCCCCN)c21.O=C(O)C(F)(F)F.O=C(O)C(F)(F)F [GSK507274] | 8
Cc1ccc(C)c(NC(=O)NC2CCN(c3ccnc(Nc4ccc(F)cc4)n3)C2)c1 (stereo not shown) [GSK1379720] | 12
